About 14,000 (4.5%) of roughly 310,000 compounds showed an effect of 50% or more. Effects have a minus sign here. This is one part of a sample in which strong results are shown more often than they occur.
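Further: peak tail current of the secondary pulse compared with the same well before compound.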

The target in this assay is human ether-à-go-go-related gene (hERG) potassium channel (human, UniProt Q12809). In words: primary screen, population patch clamp on CHO cells stably expressing hERG; higher = less effect of the substance.
Sequence of human ether-à-go-go-related gene (hERG) potassium channel (Q12809 whole entry, looked up): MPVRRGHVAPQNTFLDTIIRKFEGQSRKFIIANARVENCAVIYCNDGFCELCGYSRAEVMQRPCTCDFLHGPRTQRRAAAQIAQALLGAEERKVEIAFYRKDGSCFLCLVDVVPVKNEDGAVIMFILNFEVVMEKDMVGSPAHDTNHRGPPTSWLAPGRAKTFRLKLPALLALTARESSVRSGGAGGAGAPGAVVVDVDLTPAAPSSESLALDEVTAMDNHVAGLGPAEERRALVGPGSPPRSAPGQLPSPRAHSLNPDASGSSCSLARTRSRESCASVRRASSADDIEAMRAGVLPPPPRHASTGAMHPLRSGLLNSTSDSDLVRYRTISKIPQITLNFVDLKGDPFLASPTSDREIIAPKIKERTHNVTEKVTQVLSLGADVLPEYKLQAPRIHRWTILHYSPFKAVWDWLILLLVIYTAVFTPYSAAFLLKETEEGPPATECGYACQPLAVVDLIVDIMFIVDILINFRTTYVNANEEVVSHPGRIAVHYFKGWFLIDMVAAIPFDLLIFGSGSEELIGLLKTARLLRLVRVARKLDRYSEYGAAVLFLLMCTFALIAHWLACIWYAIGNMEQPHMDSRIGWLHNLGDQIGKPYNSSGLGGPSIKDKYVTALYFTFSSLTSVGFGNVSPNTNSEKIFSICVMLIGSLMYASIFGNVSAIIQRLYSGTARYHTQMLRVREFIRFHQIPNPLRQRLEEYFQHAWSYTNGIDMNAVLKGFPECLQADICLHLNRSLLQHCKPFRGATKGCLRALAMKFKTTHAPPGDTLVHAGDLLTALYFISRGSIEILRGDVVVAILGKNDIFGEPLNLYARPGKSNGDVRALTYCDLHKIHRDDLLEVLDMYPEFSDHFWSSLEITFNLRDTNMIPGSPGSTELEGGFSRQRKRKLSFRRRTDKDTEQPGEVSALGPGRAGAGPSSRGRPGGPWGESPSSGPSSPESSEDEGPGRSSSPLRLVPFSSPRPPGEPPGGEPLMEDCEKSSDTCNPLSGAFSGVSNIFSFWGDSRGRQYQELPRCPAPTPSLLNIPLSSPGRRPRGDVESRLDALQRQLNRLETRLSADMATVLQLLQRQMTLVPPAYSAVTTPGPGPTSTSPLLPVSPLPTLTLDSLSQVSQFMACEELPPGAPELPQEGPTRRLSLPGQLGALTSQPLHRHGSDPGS
Consider `Cc1ccc2nc(SCC(=O)NC3CCCC3)nc(=O)n2c1`, for which the “hERG current change (%, negative = inhibition) at 10uM” value was -25.1%.

With `CCOC(=O)c1ccc(NC(=O)CSc2nnc(-c3cccs3)n2CC)cc1`, the “hERG current change (%, negative = inhibition) at 10uM” value is recorded as 5.69%.

Turning to `CCN(CCn1cccn1)C(=O)CCc1nnc(CCc2ccccc2OC)o1`, the “hERG current change (%, negative = inhibition) at 10uM” value is listed as 5.73%.

`Cc1cccc([C@@H]2C[C@H]3CN(Cc4cccc(Cl)c4)C(=O)[C@]34CCCN24)n1`: the “hERG current change (%, negative = inhibition) at 10uM” value is on record as -55%.

As to `CCOP(=O)(OCC)c1nc(-c2cccc3ccccc23)oc1NCc1ccccc1`, the “hERG current change (%, negative = inhibition) at 10uM” value is listed as 10.2%.

As to `CCn1cc(CN2CCC(C(=O)Nc3cccc(-c4cccc(Cl)c4)c3)CC2)c(C)n1`, the “hERG current change (%, negative = inhibition) at 10uM” value was -78.9%.

`O=C(NCC(c1cccnc1)N1CCN(c2ccc(F)cc2)CC1)OCc1ccccc1` (centres unmarked): the “hERG current change (%, negative = inhibition) at 10uM” value was -56.8%.

Regarding `Cc1nc(CNC(=O)C2CCC(=O)N(Cc3cccc(F)c3)C2)sc1C` (centres unmarked), the “hERG current change (%, negative = inhibition) at 10uM” value is recorded as 5.68%.

For `CCO.CCOC(=O)c1c(-c2ccccc2)oc2ccc(OC(C)C(=O)O)cc12` (centres unmarked), the “hERG current change (%, negative = inhibition) at 10uM” value turned out to be -15%.

In the case of `Cc1ccc(N2CCN(C(=O)c3cc(-c4ccc(F)cc4)[nH]c3C)CC2C)cc1` (centres unmarked), the “hERG current change (%, negative = inhibition) at 10uM” value is recorded as -13.3%.

Turning to `COc1ccc(N(CC(=O)Nc2cccc(C(C)=O)c2)S(C)(=O)=O)cc1OC`, the “hERG current change (%, negative = inhibition) at 10uM” value amounted to -10.5%.

Regarding `O=C(Cn1cccc1C(=O)c1ccccc1)NCCCc1ccccc1`, the “hERG current change (%, negative = inhibition) at 10uM” value is reported as -8.33%.

Consider `COc1ccc(CN2CC[C@H]3C=CC[C@@H](C(=O)N4CCOCC4)[C@H]3C2=O)cc1OC`, for which the “hERG current change (%, negative = inhibition) at 10uM” value was 7.75%.

Regarding `CCOC(=O)c1c(NC(=O)c2cccs2)sc2c1CCCC2`, the “hERG current change (%, negative = inhibition) at 10uM” value is listed as 15.6%.

Regarding `O=C(CN(C(=O)c1ccc(Cl)cc1)N1C(=O)C2CCCCC2C1=O)c1ccc(Cl)cc1` (centres unmarked), the “hERG current change (%, negative = inhibition) at 10uM” value is listed as 15.1%.

On to `CCOC(=O)N1CCC(N2Cc3cccc(C(=O)Nc4ccccc4OC)c3C2=O)CC1`, for which the “hERG current change (%, negative = inhibition) at 10uM” value is -79.2%.

With `O=C(COc1ccc2ccccc2c1)N1CCCC1`, the “hERG current change (%, negative = inhibition) at 10uM” value is -13.3%.

Turning to `CN(Cc1ccon1)C(=O)C1CCC(=O)N(Cc2ccc(Cl)cc2)C1` (centres unmarked), the “hERG current change (%, negative = inhibition) at 10uM” value is listed as -40.9%.

As to `CCN(CC)CCSc1nnc2c3cc(F)ccc3n(Cc3ccccc3)c2n1`, the “hERG current change (%, negative = inhibition) at 10uM” value was -77%.

Consider `Cc1ccc(C(=O)c2cc([N+](=O)[O-])ccc2N2CCCCC2)cc1`, for which the “hERG current change (%, negative = inhibition) at 10uM” value amounted to -5.08%.

As for `COc1cccc(CN2CCCC(C(=O)c3ccccc3SC)C2)c1O` (centres unmarked), the “hERG current change (%, negative = inhibition) at 10uM” value is given as -77.5%.

For `NC(=S)N/N=C1\c2ccccc2-c2c(C(=O)O)cccc21`, the “hERG current change (%, negative = inhibition) at 10uM” value is listed as 12.7%.

With `O=C(c1ccco1)N1CCN(C(=S)Nc2cc(F)cc(F)c2)CC1`, the “hERG current change (%, negative = inhibition) at 10uM” value is listed as -16.5%.

With `CN(c1ccc(O)cc1)S(=O)(=O)c1ccc2ccccc2c1`, the “hERG current change (%, negative = inhibition) at 10uM” value was -12.8%.

For the compound `Cc1ccc(CSc2ccc3nnc(-c4cccnc4)n3n2)cc1`, the “hERG current change (%, negative = inhibition) at 10uM” value is listed as -79.3%.

As for `COc1ccc2c(c1)[nH]c1c(=O)n(CCN(C)C)cnc12`, the “hERG current change (%, negative = inhibition) at 10uM” value was -34.1%.

Regarding `COc1ccc(Cl)cc1C(=O)OCC(=O)NCc1cccs1`, the “hERG current change (%, negative = inhibition) at 10uM” value is recorded as -28.1%.

Consider `O=C(Cc1ccsc1)NNC(=O)c1ccccc1O`, for which the “hERG current change (%, negative = inhibition) at 10uM” value is 7.87%.

`CN1CCN(C(=O)CSc2nc(-c3cccs3)ccc2C#N)CC1`: the “hERG current change (%, negative = inhibition) at 10uM” value is on record as -4.44%.

`Fc1ccccc1NC(=S)Nc1cccc2cnccc12`: the “hERG current change (%, negative = inhibition) at 10uM” value is 46.8%.

Regarding `CN1CCN(S(=O)(=O)c2cccc(C(=O)Nc3sccc3C(N)=O)c2)CC1`, the “hERG current change (%, negative = inhibition) at 10uM” value is on record as -75.4%.

Turning to `COc1ccc(N2CCN(C(=O)Nc3ccccc3Cl)CC2)cc1`, the “hERG current change (%, negative = inhibition) at 10uM” value is given as 4.49%.

As to `CCOc1cc(/C=C2/N=C(c3ccc4c(c3)OCO4)OC2=O)ccc1OC(C)=O`, the “hERG current change (%, negative = inhibition) at 10uM” value is 9.87%.

Take `O=C(NCCCN1CCOCC1)c1ccc(CS(=O)(=O)c2c(Cl)cccc2Cl)o1`: the “hERG current change (%, negative = inhibition) at 10uM” value was determined as 2.35%.

As to `Cc1ccc(F)cc1CNC(=O)c1cc(COc2ccc3ncccc3c2)on1`, the “hERG current change (%, negative = inhibition) at 10uM” value was found to be 5.04%.

In the case of `CC12CN(C(=O)c3ccccc3Br)CC(C)(CN(C(=O)c3ccccc3Br)C1)C2=O`, the “hERG current change (%, negative = inhibition) at 10uM” value is -4.96%.

Turning to `CC(C)OC(=O)CC(=O)CSc1nc2c(cc1C#N)CCCCCC2`, the “hERG current change (%, negative = inhibition) at 10uM” value is -4.33%.

Take `COC(=O)C1=C(N)Oc2cc(C)n(C)c(=O)c2C1c1ccc(Cl)cc1` (centres unmarked): the “hERG current change (%, negative = inhibition) at 10uM” value is recorded as 6.7%.

As to `CCN(c1ccccc1)S(=O)(=O)c1ccc(OCC(=O)N2CCCC2)cc1`, the “hERG current change (%, negative = inhibition) at 10uM” value is on record as -10.4%.

Consider `O=C1N=NC2=C1c1c3ccccc3c(O)n1CC2`, for which the “hERG current change (%, negative = inhibition) at 10uM” value was determined as 3.49%.

As for `O=C(Cc1ccccc1)N1CCN=C1SCc1ccc([N+](=O)[O-])cc1`, the “hERG current change (%, negative = inhibition) at 10uM” value is -55.5%.

For `COC(=O)c1ccccc1NC(=O)C1CCN(C(=O)N2CCOc3ccccc32)CC1`, the “hERG current change (%, negative = inhibition) at 10uM” value is -59.6%.

Regarding `CCCCCOc1ccc(CSc2ncn[nH]2)cc1`, the “hERG current change (%, negative = inhibition) at 10uM” value is listed as -17.4%.

Turning to `NC(=O)c1cc(C(N)=O)nc(Cl)n1`, the “hERG current change (%, negative = inhibition) at 10uM” value is 16.1%.

Consider `Cc1c(/C=N\NC(=O)C2COc3ccc(C(C)(C)C)cc3O2)c2ccccc2n1C` (centres unmarked), for which the “hERG current change (%, negative = inhibition) at 10uM” value was 14%.

Turning to `O=C(N/C(=C/c1ccccc1Cl)C(=O)N1CCCC1)c1ccccc1`, the “hERG current change (%, negative = inhibition) at 10uM” value is given as -5.15%.

Regarding `CCOC(=O)C1CCN(CC(C)(C)NS(=O)(=O)c2ccc(C)cc2)CC1`, the “hERG current change (%, negative = inhibition) at 10uM” value is recorded as -4.95%.

Regarding `COCc1ccc(C(=O)N2CCCC(N(C)Cc3ccccc3)C2)s1` (centres unmarked), the “hERG current change (%, negative = inhibition) at 10uM” value turned out to be -8.86%.

On to `Cc1nc2sc3c(=O)[nH]nnc3c2c(C)c1Br`, for which the “hERG current change (%, negative = inhibition) at 10uM” value came out at 15.5%.

Take `CC(=O)c1sc(NC(=O)c2cc(S(=O)(=O)N3CCOCC3)ccc2F)nc1C`: the “hERG current change (%, negative = inhibition) at 10uM” value is given as -1.54%.

Consider `Cn1c(=S)c2[nH]c(SCCN3CCCC3)nc2n(C)c1=O`, for which the “hERG current change (%, negative = inhibition) at 10uM” value is reported as 10.5%.

For `O=C(O)C(=O)O.c1ccc(-c2ccccc2OCCCN2CCCCCC2)cc1`, the “hERG current change (%, negative = inhibition) at 10uM” value is -80.1%.

With `Cc1cc(C)cc(NC(=O)C2CCCN(S(=O)(=O)c3c(C)noc3C)C2)c1` (centres unmarked), the “hERG current change (%, negative = inhibition) at 10uM” value stood at -4.34%.

`CCOC(=O)C1CN(S(=O)(=O)c2ccc(C)cc2)c2cc(S(=O)(=O)CC)ccc2O1` (centres unmarked): the “hERG current change (%, negative = inhibition) at 10uM” value was -41%.

In the case of `Cc1c(C)n2c(SCC(=O)N3CCC(C)CC3)nnc2[nH]c1=O`, the “hERG current change (%, negative = inhibition) at 10uM” value is reported as 15.3%.

Consider `CCc1cccc(NC(=O)CN(c2ccc(C)cc2)S(=O)(=O)c2c(C)noc2C)c1`, for which the “hERG current change (%, negative = inhibition) at 10uM” value is recorded as 8.14%.
